Test results from PubChem BioAssay (NCI).
Compounds without any hit were thinned out: in the full panel of roughly 79,000, 15% have a hit. Unmarked numbers belong to inactive results. Active and inactive are the calls of the source. No stated cut-off is given here; in the data, active means growth inhibition above about 70%; inactive means the rest.

Assays:
[1] = NCI Yeast Anticancer Drug Screen. Data for the rad50 strain (AID 155);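 further: 0% = growth of vehicle-only cultures of the same strain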; conditions: S. cerevisiae rad50 strain growth inhibition; at 50.0 µM; hits give high values
Procedure, shortened: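 Genetically altered yeast (DNA repair pathway); compound treatment; growth inhibition vs vehicle ctrl.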

[2] = NCI Yeast Anticancer Drug Screen. Data for the mec2-1 strain (AID 157); conditions: S. cerevisiae mec2-1 strain, at 50.0 µM, hits give high values
Procedure, shortened: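 Using mec2-1 yeast: add compound, measure growth, express inhibition versus vehicle-treated cultures.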

[3] = NCI Yeast Anticancer Drug Screen. Data for the sgs1 mgt1 strain (AID 161);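 further: 0% = growth of cultures given vehicle only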; conditions: S. cerevisiae sgs1 mgt1 strain, at 50.0 µM, hits give high values
Procedure, shortened: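 Yeast cells carrying a defined DNA-repair defect were exposed to test compounds. Growth inhibition was measured relative to vehicle-treated controls.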

[4] = NCI Yeast Anticancer Drug Screen. Data for the cln2 rad14 strain (AID 165);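 further: 0% = growth equal to vehicle treated cultures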; conditions: S. cerevisiae cln2 rad14 strain, at 50.0 µM, hits give high values
Procedure, shortened: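 Yeast strain cln2 rad14, bearing defects in cell cycle control and DNA repair, serves as the test system; values reflect growth inhibition compared with vehicle.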

[5] = NCI Yeast Anticancer Drug Screen. Data for the bub3 strain (AID 167); conditions: S. cerevisiae bub3 mutant strain, at 50.0 µM, hits give high values
Procedure, shortened: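 Yeast carrying a defined mutation is treated with each compound, and growth is compared with that of vehicle-exposed cells to give inhibition.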

[6] = NCI Yeast Anticancer Drug Screen. Data for the mlh1 rad18 strain (AID 175); conditions: S. cerevisiae mlh1 rad18 strain growth inhibition; at 50.0 µM; hits give high values
Procedure, shortened: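 Steps: expose repair-defective yeast to compound; measure growth; express inhibition against vehicle-treated controls.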

Structure (SMILES)	growth inhibition [1]	growth inhibition [2]	growth inhibition [3]	growth inhibition [4]	growth inhibition [5]	growth inhibition [6]
CCN(CC)c1nc(NNS(=O)(=O)c2ccccc2)nc(N(CC)CC)n1	-3.6%	-5.2%	4.3%	-13.1%	-4.3%	11%
O=c1oc2ccc(Cl)cc2c(=O)n1-c1cc(Cl)ccc1[N+](=O)[O-]	-4.65%	-21%	-6.8%	-11.5%	0.45%	21.6%
COc1ccc(OC)c(NCc2ccccc2)c1	-8.6%	-2.5%	-13.9%	-88.5%	-0.4%	3.65%
COc1nc2c(c(O)c(C)c(=O)n2OC2OCC(OC(C)=O)C(OC(C)=O)C2OC(C)=O)c(=O)n1C (centres undefined)	-0.15%	-19.4%	-30.6%	-1.85%	-10.3%	-20.8%
CCCOC(=O)c1ccccc1Cl	31.1%	22.5%	23.1%	13.4%	11.6%	24.1%
COc1ccc2c(c1O)C1(CCN(C)C)CC(=O)CCC1C=C2 (centres undefined)	13.2%	-11.5%	9.55%	6.2%	25.5%	12.4%
CCOC(=O)CCCN	-8.45%	-3%	-6.95%	56.7%	-39.8%	-16.1%
COC(=O)C1(CC(=O)c2ccc(Cl)cc2Cl)NC(=S)NC(=O)C1C#N (centres undefined)	19.4%	9.05%	-8.2%	16.2%	4.45%	18.8%
O=C(CCC/C(CC(=O)c1ccc(Cl)cc1)=N\NC(=O)c1cc2ccccc2cc1O)Nc1cccc([N+](=O)[O-])c1	52%	47.2%	52.9%	25.6%	6%	56.8%
Cc1ccc(/C=N/NC(N)=O)cc1	25.6%	15.8%	12.3%	10.4%	17.2%	-3.85%
Cc1ccc2nc(N(C)C)cc(N(C)C)c2c1	-7.1%	6%	0.2%	-100%	-4.1%	7.9%
CN(CC(=O)c1ccc(Cl)cc1)Cc1cccc2ccccc12	18.2%	-5.8%	51.4%	11.7%	22.9%	38.8%
CC(=O)c1cccc2c(C(C)=O)cccc12	5.45%	-5.2%	14.8%	-20.1%	3.4%	-15.1%
Cc1cc(C)n(-c2nc(-n3nc(C)cc3C)nc(-n3nc(C)cc3C)n2)n1	-34.2%	-32.2%	-1.7%	-20.6%	-21.1%	-41.5%
OC1CCCC2CCCC12 (centres undefined)	1%	1.15%	-8.1%	15.4%	16.4%	-5.75%
COC(=O)CN(CC(=O)OC)C(C)=O	-9.2%	-4.35%	-0.05%	2.7%	13.5%	0.6%
O=C(O)C1=NN(c2ccc(S(=O)(=O)O)cc2)C(=O)C1N=Nc1ccc(S(=O)(=O)O)cc1 (centres undefined)	7.3%	-0.6%	17.1%	16.9%	-1%	13%
O=[N+]([O-])c1ccc(N(CCO)CCO)nc1	-15.7%	-76.6%	5.15%	19.5%	-19.3%	-17.8%
O=C1CC(=O)c2cccc3cccc1c23	42.8%	22.7%	44.4%	7.35%	47.9%	27.1%
Nc1nc2c(c(=O)[nH]1)NC(CCNc1ccc(C(=O)NC(CCC(=O)O)C(=O)O)cc1)CN2 (centres undefined)	14%	14.9%	25.6%	19.6%	7.65%	16.1%

Structure (SMILES)	growth inhibition [1]	growth inhibition [2]	growth inhibition [3]	growth inhibition [4]	growth inhibition [5]	growth inhibition [6]
COC1OC(COCc2ccccc2)C(OCc2ccccc2)C(OC)C1O (centres undefined)	-37.6%	-3%	5.6%	-40.9%	-2.3%	-17.6%
CCCCCCC(=O)/C=C/c1cc(Cl)cc(Cl)c1OCOC	35%	26.1%	25.1%	-4.4%	18.4%	5.6%
CN1C(=O)CC(c2ccc(Cl)cc2)C1=O (centres undefined)	21.4%	21.4%	-0.65%	2.5%	-3.75%	2.65%
O=C(O)C(=Cc1ccc(-c2ccc([N+](=O)[O-])cc2)o1)C(=O)O	6.95%	0.7%	-12.8%	29.9%	15.8%	12.4%
CCC1(C)C(=O)NC(=O)N1C(C)=O (centres undefined)	-5.1%	-21.4%	-3.85%	-44.2%	-12.3%	-7.55%
Nc1cc(F)ccc1CC(=O)O	11.4%	23.1%	15.3%	-4.8%	11.7%	4.6%
NC(=O)NC(=O)c1ccccc1	-10.4%	-15.2%	-10.2%	-9.25%	3.55%	-7.55%
CCC(C)OC(=S)S.[Cu+2] (centres undefined)	-23.6%	19.4%	-0.85%	-4.8%	-76.5%	-44.9%
CCOc1cccc(/C=N/N=C2\C(=O)Nc3c(Cl)cc(Cl)cc32)c1O	22.2%	15.6%	39.9%	40.8%	34.1%	83.2% (active)
CC(C)c1cc(C(C)C)c(B(c2ccccc2)c2ccccc2)c(C(C)C)c1B(c1ccccc1)c1ccccc1	-13.7%	4.8%	18.4%	6.3%	6.35%	13.9%
CCOC(=O)c1ccc(Nc2cnc3ccc(C(F)(F)F)cc3n2)cc1	14.4%	-2.35%	24.9%	14.9%	30.9%	-32.8%
CCNC(=O)OCCN(CCOC(=O)NCC)CCc1cccc(OC)c1OC	6.1%	6.65%	-7.3%	1.95%	-3.5%	20.6%
COc1ccc(N(CN2C(=O)CCC2=O)CS(=O)(=O)c2ccc(Cl)cc2)cc1	16.6%	0.2%	11.5%	14.9%	-3.75%	-16.4%
CCN(CC)c1ccc2c(c1)Oc1cc(N(CC)CC)ccc1C2c1ccccc1C(=O)O	-10.2%	-32.6%	-1.5%	13.8%	3.6%	-3.45%
c1ccc(Nc2nnc(Nc3ccccc3)s2)cc1	-6.15%	21.6%	53%	-21.2%	3.9%	-21.1%
O=C(NC(=O)c1ccccc1F)Nc1ccc(Cl)cc1	27.1%	37.3%	24.6%	56.8%	49.8%	43.1%
CCCCC(CC)CN(CC)CC (centres undefined)	-11.1%	-4.25%	-26.5%	-10.4%	2.8%	4.85%
Nc1cc(N)[nH]c(=S)n1	16.8%	10.2%	13.9%	-10.9%	-3.95%	-2.35%
CCN(CC)Cc1cc(-n2cnc3c(=S)nc[nH]c32)ccc1O	-3.15%	-12.4%	-8.8%	3.45%	-5.65%	-3.2%
